Results published in PubChem BioAssay (NCATS).
Several values for one entry are separate records, joined by “and”; a condition that tells them apart may be missing. Identical values can stand only once. Results filed as inconclusive are left out. A call without a number means that no potency is given here. More than one record can exist for a structure, and the calls need not agree. Activity calls are given as the source filed them. Unless noted, calls follow the shape of the dose curve; as a rule, active = well fitted curve in the direction sought with a large enough effect; inconclusive = small, poorly fitted or top-dose-only effect, or another doubt; inactive = no such curve, though single readings can be large; an effect the other way counts as inactive or inconclusive.

Tests used:
[1] = qHTS Assay for Identification of Small Molecule Agonists for NFkB Signaling Pathway. (AID 624478);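 also: compounds tested together with TNF alpha at its EC50 of 10 pM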
In short: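 Assay medium contained 0.5% FBS and 10 mM HEPES pH 7.3. Compounds were added together with TNF alpha (10 pM final), incubated 5 h at 37 C, and the beta-lactamase signal was measured fluorometrically.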

[2] = qHTS Assay for Identification of Small Molecule Antagonists for NFkB Signaling Pathway. (AID 624479; calls by dose curve;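 also: pathway stimulated with TNF alpha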; also: potency is read from the fitted curve at half-maximal effect)
[3] = Cell Proliferation Assay against the TMD8 Cell Line (AID 651645); conditions: TMD8 DLBCL cell line proliferation/viability; at 46.1 µM (top of the series);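 also: cells exposed to compound for 48 h before reading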
In short: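 TMD8 cells, 500/well in RPMI with 5% FBS, dosed immediately and grown 48 h at 37 C, 5% CO2. CellTiter-Glo luminescence normalised to DMSO 100% and 9.2 uM bortezomib (final) 0%.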

[4] = Cell Proliferation Assay against the HBL1 Cell Line (AID 651646); conditions: HBL1 DLBCL cells; at 46.1 µM (top of the series);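 also: cells exposed to compound for 48 h before reading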
In short: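 CellTiter-Glo luminescence after 48 h compound exposure at 37C gives percent activity, with DMSO as 100% and 9.2 uM bortezomib final as 0%. Cells: 500 log-phase HBL1 per well, RPMI plus 5% FBS.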

[5] = Cell Proliferation Assay against the TMD8 Cell Line (Caspase readout at 16 hrs) (AID 651712)
In short: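 Caspase-Glo luminescence measured apoptosis after a 16 h, 37 C compound exposure of TMD8 cells (500 cells/well, 5% FBS RPMI). DMSO set 0% and bortezomib at 9.2 uM final set 100% activity.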

[6] = Cell Proliferation Assay against the TMD8 Cell Line (Caspase readout at 8 hrs) (AID 651713)
In short: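 Luminescent caspase 3/7 assay; TMD8 cells, 8 h treatment at 37C, 5% CO2. Normalisation: DMSO 0%, 9.2 uM bortezomib 100%.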

[7] = Cytotoxicity counterscreen for NFkB agonists and antagonists (AID 624476);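 also: cells exposed to compound for 48 hours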; also: potency is read from the fitted curve at half-maximal effect
[8] = qHTS assay for small molecule agonists of the antioxidant response element (ARE) signaling pathway (AID 651741; active = well fitted activation curve with a large enough effect in the signal ratio; the % refers to the signal ratio; also: potency is read from the fitted curve at half-maximal effect)
In short: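 Agonist activity is measured as ARE-driven beta-lactamase expression in a stable HepG2 reporter line, using 16 h compound treatment at 37 C and a FRET substrate fluorescence readout after 2 h.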

[9] = qHTS assay for small molecule activators of the p53 signaling pathway (AID 651743; active = well fitted activation curve with a large enough effect in the signal ratio, not every such curve was filed as active; the % refers to the signal ratio); conditions: HCT-116 p53RE-bla, beta-lactamase FRET ratio, 16 h; stronger effect = higher value
In short: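 A beta-lactamase reporter under p53 response element control, stably carried by HCT-116 cells, reported pathway activation. Test compounds were applied for 16 hours at 37 C, and fluorescence was measured 2 hours after adding the B/G FRET substrate.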

[10] = qHTS assay for small molecule activators of the nuclear factor-kappa B (NF-kB) signaling pathway (AID 651749; active = well fitted activation curve with a large enough effect in the signal ratio; the % refers to the signal ratio); conditions: NF-kB-bla ME-180 cells, beta-lactamase FRET ratio, 16 h; stronger effect = higher value
In short: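 FRET-based beta-lactamase detection in ME-180 cells reports NF-kB response-element-driven transcription following overnight (16 hr) compound treatment.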

[11] = qHTS assay for small molecule disruptors of the mitochondrial membrane potential - 1 hr assay (AID 651754; calls by dose curve; also: nearly all actives have a fitted effect of over 35% in size)
In short: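 In this qHTS format, a 1 hr compound treatment of HepG2 cells precedes Mito-MPS staining, and membrane potential is judged from aggregate (red) against monomer (green) fluorescence intensity.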

[12] = qHTS assay for small molecule disruptors of the mitochondrial membrane potential - 5 hr assay (AID 651755; calls by dose curve; also: nearly all actives have a fitted effect of over 40% in size)
In short: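 Membrane-potential dye readout: red aggregate (540 ex/590 em) versus green monomer (490 ex/535 em) fluorescence after 30 min dye loading, following 5 hr compound exposure at 37C of overnight-plated HepG2 cells.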

[13] = target: Tumor necrosis factor (Homo sapiens) (UniProt P01375); assay: qHTS assay to identify small molecules that stimulate Tumor Necrosis Factor-alpha (TNF-alpha) secretion (AID 651757; active = well fitted curve in the direction sought with a large enough effect in the signal ratio; the % refers to the signal ratio)
Tumor necrosis factor (Homo sapiens), sequence (P01375 whole entry, looked up): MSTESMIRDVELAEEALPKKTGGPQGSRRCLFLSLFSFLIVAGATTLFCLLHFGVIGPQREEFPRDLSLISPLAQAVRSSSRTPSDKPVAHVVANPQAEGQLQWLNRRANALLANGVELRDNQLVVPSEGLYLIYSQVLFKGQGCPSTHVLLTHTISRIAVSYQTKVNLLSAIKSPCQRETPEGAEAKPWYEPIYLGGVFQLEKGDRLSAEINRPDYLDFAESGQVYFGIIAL
In short: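 Using 3000 THP-1 cells per well, compounds and controls were applied for 17 hrs at 37 C. Detection followed with two labeled anti-TNF-alpha antibodies (cryptate donor, XL665 acceptor) for 3 hr at room temperature, measured by TR-FRET.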

O=C(Nc1cccc(Cl)c1)Nc1ncc(CCNc2ncnc3ccsc23)s1
outcome [1]: inactive | Potency [2]: 23.7 µM (active) | viability (% of control) [3]: 1.73% | viability, percent of control [4]: 2.32% | Potency [5]: inactive | Potency [6]: inactive

CC(C)(C)c1[nH]cnc1C=c1[nH]c(=O)c(=Cc2ccccc2)[nH]c1=O
outcome [1]: inactive | viability (% of control) [3]: 1.63% | viability, percent of control [4]: 7.81%

COc1c(C)cnc(Cn2cnc3c(Cl)nc(N)nc32)c1C
Potency [7]: inactive | outcome [1]: inactive | Potency [2]: 0.0211 µM (active) | viability (% of control) [3]: 13.8% | viability, percent of control [4]: 59.9% | Potency [6]: inactive

CC(C)n1c(C=C[C@H](O)C[C@H](O)CC(=O)O)c(-c2ccc(F)cc2)c2ccccc21
Potency [7]: inactive | outcome [1]: inactive | Potency [2]: inactive | Potency [5]: inactive | Potency [6]: inactive

C[C@@H]1C[C@H]2[C@@H]3CCC4=CC(=O)C=C[C@]4(C)[C@@]3(F)[C@@H](O)C[C@]2(C)[C@@]1(O)C(=O)CO
Potency [8]: 42.2 µM (active) and inactive | activation [9]: -3.68% (inactive) and -5.63% (inactive) | activation [10]: -2.02% (inactive) and -1.92% (inactive) | outcome [11]: inactive | outcome [12]: inactive | outcome [13]: inactive

CC(=O)NCCC(=O)N[C@@H](CCC(N)=O)C(=O)N[C@@H](CO)C(=O)N[C@@H](CCC(N)=O)C(=O)N[C@@H](CCC(N)=O)C(=O)N[C@H](C(=O)N[C@@H](Cc1ccccc1)C(=O)N[C@]1(C)CCCCCCC=CCCC[C@@](C)(C(=O)N[C@@H](CCC(N)=O)C(=O)N[C@@H](CC(N)=O)C(N)=O)NC(=O)[C@H](CC(C)C)NC(=O)[C@H](CC(C)C)NC(=O)[C@@H](CCCNC(=N)N)NC(=O)[C@H](Cc2c[nH]c3ccccc23)NC(=O)[C@H](CC(C)C)NC(=O)[C@H](CC(N)=O)NC1=O)[C@H](C)O
outcome [1]: inactive | viability (% of control) [3]: 22.4% | viability, percent of control [4]: 3.58% | Potency [5]: inactive

COC(=O)Nc1ccc(-c2nc(N3CCOCC3)c3cnn(C4CCN(C(=O)OC)CC4)c3n2)cc1
outcome [1]: inactive | Potency [2]: inactive | viability (% of control) [3]: 32.2% | viability, percent of control [4]: 51.1% | Potency [6]: inactive

Cc1c(C(=O)Nc2ccc(N3C[C@@H](C)O[C@@H](C)C3)nc2)cccc1-c1ccc(OC(F)(F)F)cc1
outcome [1]: inactive | viability (% of control) [3]: 48.4% | viability, percent of control [4]: 32.3%

NC(=O)c1ccc(N(C(N)=O)c2c(F)cccc2F)nc1-c1ccc(F)cc1F
Potency [7]: inactive | outcome [1]: inactive | Potency [2]: inactive | viability (% of control) [3]: 81.2% | viability, percent of control [4]: 110% | Potency [5]: inactive | Potency [6]: inactive

Cn1cc(-c2ccc3nnc(Sc4ccc5ncccc5c4)n3n2)cn1
Potency [7]: inactive | Potency [2]: inactive | viability (% of control) [3]: 74.4% | viability, percent of control [4]: 119% | Potency [5]: inactive | Potency [6]: inactive

CCCCOCCOc1nc(-c2ccc(C(=O)O)c(F)c2)sc1C
Potency [7]: inactive | outcome [1]: inactive | Potency [2]: inactive | viability (% of control) [3]: 98.4% | viability, percent of control [4]: 84.4% | Potency [5]: inactive | Potency [6]: inactive

CCN(CC)CCCCNc1nc2cc(Cl)c(Cl)cc2nc1-c1ccc(-c2cccs2)s1
outcome [1]: inactive | Potency [2]: 11.9 µM (active) | viability (% of control) [3]: 1.61% | viability, percent of control [4]: 1.92% | Potency [5]: inactive

CN(C)CCCNC(=O)c1ccc(-c2cc(O)c3ncccc3c2)cc1
outcome [1]: inactive | Potency [2]: inactive | viability (% of control) [3]: 2.8% | viability, percent of control [4]: 31%

CCOC(=O)[C@@H](N)CCC(=O)N[C@@H](CSCc1ccccc1)C(=O)N[C@@H](C(=O)OCC)c1ccccc1
Potency [7]: inactive | viability (% of control) [3]: 62.4% | viability, percent of control [4]: 89.4%

O=C(O)Cc1cccc(OCCCN(Cc2cccc(C(F)(F)F)c2Cl)CC(c2ccccc2)c2ccccc2)c1
Potency [7]: 26.4 µM (active) | viability (% of control) [3]: 8.71% | viability, percent of control [4]: 12.9%

CNC(=O)c1cc(COc2nnc(Nc3ccc(Cl)cc3)c3ccoc23)ccn1
Potency [2]: 26.6 µM (active) | viability (% of control) [3]: 39.7% | viability, percent of control [4]: 6.77%
